M18AAP inhibitor: blocks P. falciparum M18 aspartyl aminopeptidase; inhibition, % at 7.35 µM; AID 1822; hit rate 1.2% among 290,000; recombinant PfM18AAP, H-Glu-NHMec fluorogenic cleavage;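 active = inhibition above the campaign mean inhibition over all tested compounds plus 3 SD, cut at about 28% in these data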
Rce1 inh: yeast Ras-converting enzyme inhibition. calls only. yeast membranes, quenched prenylated peptide cleavage fluorescence. hit rate 0.27% among 290,000;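 active = fall in fluorescence gain of 50% or more versus controls, with final raw signal at or below 3038400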
Target sequence (Q03530 whole entry, looked up): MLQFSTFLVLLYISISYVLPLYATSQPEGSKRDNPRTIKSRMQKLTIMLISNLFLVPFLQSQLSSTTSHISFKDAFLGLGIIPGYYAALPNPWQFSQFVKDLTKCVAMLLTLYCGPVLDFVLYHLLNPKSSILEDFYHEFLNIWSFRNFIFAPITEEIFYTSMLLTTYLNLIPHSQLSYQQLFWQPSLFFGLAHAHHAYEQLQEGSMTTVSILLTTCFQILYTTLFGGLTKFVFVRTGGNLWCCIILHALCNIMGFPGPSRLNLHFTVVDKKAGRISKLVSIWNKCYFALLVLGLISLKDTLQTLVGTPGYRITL
FID counter: counter-screen for HCV NS3 helicase inhibitors: DNA intercalator displacement | AID 1845 | DNA fluorescent intercalator displacement, fluorescence | inhibition, % at 7.9 µM | hit rate 0.17% among 290,000; in the data active = inhibition above about 37%;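 note: higher means more ethidium bromide displaced from hairpin DNA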
Kir21 inh: inhibitors of mouse Kir2.1 inward-rectifier potassium channel. HEK293-Kir2.1, FluxOR thallium flux fluorescence; stronger effect = lower value. B-score at 10 µM. P35561. hit rate 0.85% among 310,000;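 active = fluorescence ratio B-score at or below minus 3 SD of library scores, with starting-brightness B-score within 2 SD, cut at about -4.2 in these data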;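 note: channel flux triggered by added potassium and thallium sulfate stimulus; B-score of peak minus minimum fluorescence over baseline after thallium stimulus; more negative B-score means stronger Kir2.1 block with less thallium influx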
Of the large screens only hits and unclear results are named; the others gave an inactive call. Compounds with a hit are over-represented: about 2.3% of the library has one in this group of screens.

Clc1ccc2c(c1)C(OC1CN3CCC1CC3)c1ccccc1CS2 (configuration not stated)	Kir21 inh -5.86
CNCC(O)c1cc(OCc2ccccc2)c(OCc2ccccc2)cc1F (configuration not stated)	Kir21 inh -6.01 (no result: M18AAP inhibitor, FID counter)
OC(c1cccc(Cl)c1)(c1cccc(Cl)c1)C1CN2CCC1CC2 (configuration not stated)	Kir21 inh -4.65
CC1(C)C[C@H]2C=C(C=O)[C@]3(C=O)C[C@]3(C)[C@H]2C1	Kir21 inh -8.19
COc1ccc(CCC(=O)N2C[C@H]3C[C@@H](C2)c2cccc(=O)n2C3)cc1	none
O=C(O)c1ccc(-[n+]2c(-c3ccccc3)cc(-c3ccccc3)cc2-c2ccccc2)cc1	none (no result: M18AAP inhibitor, FID counter)
CCCNC(=O)N1[C@H]2CC[C@@H]1C(C(=O)OC)=C(c1ccccc1)C2	none (no result: M18AAP inhibitor, FID counter)
CCOc1cc2c(cc1OCC)-n1cccc1C(c1ccc(C(C)C)cc1)NC2 (configuration not stated)	none
COc1c2c(cc3c1OCO3)CC[N+](C)=C2	none
CN1CCN(CCOC2c3ccccc3CSc3ccc(Cl)cc32)CC1 (configuration not stated)	Kir21 inh -4.75
CN(C)CCNC(=O)c1cccn(Cc2cccc(C(F)(F)F)c2)c1=O	Rce1 inh active
O=C1NC(=O)N(c2ccccc2)C(=O)/C1=C/C=C/c1ccco1	none
CC(Cc1ccccc1)NCc1ccccc1O (configuration not stated)	Kir21 inh -5.51
O=C(COc1ccc(Cl)cc1)N(c1ccccc1Cl)C1CN2CCC1CC2 (configuration not stated)	none
O=S(=O)(c1ccc(Cl)cc1)N1CCCC1c1cccnc1 (configuration not stated)	Kir21 inh -5.18
COc1cccc(CNCCc2c[nH]c3ccccc23)c1OC	none
CCN(CC)c1ccc(N=Cc2c(O)n(-c3cc(OC)ccc3OC)c(=O)[nH]c2=O)cc1	M18AAP inhibitor 33.5
O=C1NC(=O)N(Cc2ccccc2)C(=O)/C1=C\C=C\c1ccco1	M18AAP inhibitor 29.9
CN1CC(C(=O)c2ccccc2)C(c2ccccc2)C1 (configuration not stated)	none
CN1CCN(c2ccc([N+](=O)[O-])c(Sc3nncn3C)c2)CC1	Rce1 inh active
CC1CCC(C(C)C)C(OC(=O)Cn2c(COc3ccccc3)[n+](C)c3ccccc32)C1 (configuration not stated)	Kir21 inh -16.6
Cc1cc(C)cc(NC(=O)CCNC(=O)N2C[C@H]3C[C@@H](C2)c2cccc(=O)n2C3)c1	none (no result: Rce1 inh)
CN1CC(C(=O)c2cccc(C(F)(F)F)c2)C(c2ccc(Cl)cc2)C1 (configuration not stated)	Kir21 inh -6.76
Brc1cccc(CNCCc2ccc3c(c2)OCO3)c1	none
CCCOC(=O)c1ccc(-[n+]2c(-c3ccccc3)cc(-c3ccccc3)cc2-c2ccccc2)cc1	Kir21 inh -11.4 (no result: M18AAP inhibitor, FID counter)
Fc1ccccc1CCNCc1cccc2ccccc12	Kir21 inh -11.8
Cc1ccc(-c2cc(-c3ccc(C)cc3)[n+](-c3ccc(C(=O)O)cc3)c(-c3ccc(C)cc3)c2)cc1	none (no result: M18AAP inhibitor, FID counter)
Oc1ccc(C(=C(Cl)Cl)c2ccc(O)cc2)cc1	Kir21 inh -5.59
CC(Cc1ccccc1)NC(=O)Cc1ccc([N+](=O)[O-])cc1 (configuration not stated)	none
Oc1ccc(C[C@H]2NCCc3cc(O)c(O)cc32)cc1O	M18AAP inhibitor 81.9
O=C(C[N+]12CCC(CC1)C(CO)C2)c1ccc(Br)cc1 (configuration not stated)	none
Nc1c(Cl)cc([N+](=O)[O-])cc1Cl	none (no result: M18AAP inhibitor, FID counter, Kir21 inh)
CSCCC(NC(=O)CCC(=O)OC1CC[C@H]2[C@@H]3CC[C@H]4CC(=O)CC[C@]4(C)[C@H]3CC[C@]12C)C(=O)O (some centres not stated)	none
Cc1ccccc1-[n+]1c(-c2ccccc2)cc(-c2ccccc2)cc1-c1ccccc1	Kir21 inh -15.8 (no result: M18AAP inhibitor, FID counter)
CN1CCN(c2cccc3c2C(=O)c2ccccc2C3=O)CC1	FID counter 59.5
Cc1ccc(C[n+]2c(-c3ccc(C)cc3)cc(-c3ccc(C)cc3)cc2-c2ccc(C)cc2)cc1	Kir21 inh -14.3 (no result: M18AAP inhibitor, FID counter)
COc1ccc(-c2cc(-c3ccccc3)[n+](C)c(-c3ccccc3)c2)cc1	none
O=S(=O)(NC1CCCCC1)OCC(Cl)(Cl)Cl	none
CC(=O)c1ccc(OCC(=O)N2CCCC(N3CCN(c4ccccc4C)CC3)C2)cc1 (configuration not stated)	none
CCN(CC)c1ccc(N=Cc2c(O)n(CCc3ccc(OC)c(OC)c3)c(=O)[nH]c2=O)cc1	none
[O-]c1ccccc1-[n+]1c(-c2ccccc2)cc(-c2ccccc2)cc1-c1ccccc1	Kir21 inh -9.69 (no result: M18AAP inhibitor, FID counter)
Cc1oc2ccc(OC(=O)N(C)C)cc2c1C(=O)OC(C)C	none
Brc1ccc(-[n+]2c(-c3ccccc3)cc(-c3ccccc3)cc2-c2ccccc2)cc1	Kir21 inh -8.37 (no result: M18AAP inhibitor, FID counter)
Cc1ccc(CNCCc2ccccc2F)cc1	none
C[n+]1c(-c2ccccc2)cc(CCCCc2cc(-c3ccccc3)[n+](C)c(-c3ccccc3)c2)cc1-c1ccccc1	none
CC(C)(C)c1cc(OC(=O)Cc2ccccc2)ccc1O	none
C=C1C(=O)O[C@@H]2C[C@@H](C)[C@@H]3C=CC(=O)[C@@]3(C)[C@@H](OC(=O)CC(=O)O[C@H]3[C@@H]4C(=C)C(=O)O[C@@H]4C[C@@H](C)[C@@H]4C=CC(=O)[C@]43C)[C@H]12	Kir21 inh -4.65 (no result: M18AAP inhibitor, FID counter)
CC(C)(C)c1ccc(C(=O)C2CCCN(C3CCC3)C2)cc1 (configuration not stated)	none
C[C@H]1CC[C@H]2NCCN[C@H]2C1	none
O=S1(=O)N(Cc2ccc(F)cc2)CCCN1Cc1ccccc1Cl	none
CCOc1cc2c(cc1OCC)-n1cccc1C(c1cccc(F)c1F)NC2 (configuration not stated)	none
Oc1ccccc1-[n+]1c(-c2ccccc2)cc(-c2ccccc2)cc1-c1ccccc1	Kir21 inh -12.2 (no result: M18AAP inhibitor, FID counter)
CCOC(=O)c1c(-c2ccc(OC)cc2)oc2ccc(OC(=O)N(C)C)cc12	Rce1 inh active
CC(NS(=O)(=O)OCC(Cl)(Cl)Cl)c1ccccc1 (configuration not stated)	Kir21 inh -5.65
COc1ccc(-[n+]2c(-c3ccccc3)cc(-c3ccc(C)cc3)cc2-c2ccccc2)cc1	Kir21 inh -12.8
NC(N)=N/N=C/c1ccc(N(c2ccccc2)c2ccccc2)cc1	Kir21 inh -6.2
CC1=C2C(=O)C3C(CC=C4CC(O)CCC43C)C2CCC12OC1CC(C)CNC1C2C (configuration not stated)	none
CN1CCN(c2ccc([N+](=O)[O-])c(N/N=C3\CN4CCC3CC4)c2)CC1	FID counter 42.3
CCOc1cc(CNCCc2c[nH]c3ccccc23)cc(Cl)c1OC	Kir21 inh -5.6
Nc1ccccc1-[n+]1c(-c2ccccc2)cc(-c2ccccc2)cc1-c1ccccc1	Kir21 inh -5.78
O=P(Nc1cccnc1)(Oc1ccccc1Cl)Oc1ccccc1Cl	Kir21 inh -4.77
Cc1ccc(-c2cc(-c3ccccc3)cc(-c3ccccc3)[n+]2-c2ccc(C(=O)O)cc2)cc1	none (no result: M18AAP inhibitor, FID counter)

Screening results: PubChem, several laboratories
